# PubChem BioAssay AID504834 (National Center for Advancing Translational Sciences (NCATS), 2011)
# Hit rate of the full screen: of about 320,000 compounds, about 22,000 (6.9%) were called active. Roughly 27% stayed inconclusive and do not appear here. This excerpt belongs to a sample that is enriched for actives. Values without a mark were called inactive. The call rests on the fitted dose curve; in most records, active means well fitted inhibition curve with a large enough effect; inconclusive means small, poorly fitted or top-dose-only effect, or another doubt; inactive means no such curve, though single readings can be large or run the other way.
# Assay: Primary qHTS for delayed death inhibitors of the malarial parasite plastid, 96 hour incubation
# Settings: P. falciparum luciferase reporter growth; series mostly up to 28.7 µM; activity change, negative = inhibition: at the top concentration
# In short: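 Erythrocytes infected with luciferase-expressing P. falciparum were dispensed at 2% hematocrit and 0.05% parasitemia (final), then incubated with compounds 96 hours at 37 C in 5% CO2. Luminescence after detection reagent addition reported growth.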
# On the % scale 0 is the no-effect control and ±100 the full control effect; potency means the concentration at half of the fitted maximal effect.
Compound,"activity change, negative = inhibition",Potency
CN1CCN(C(=O)c2ccccc2NC(=O)COc2ccccc2Cl)CC1,-4.76%,–
CCN(C(=O)CSc1nnc(-c2ccc(OC(F)F)cc2)n1N)C1CCS(=O)(=O)C1 (configuration not stated),7.28%,–
CN(C(=O)COC(=O)c1cc(-c2ccco2)nc2ccccc12)C1CCS(=O)(=O)C1 (configuration not stated),3.3%,–
COc1cc(C(CCN2CCN(c3ccccc3)CC2)c2c(OC)cc(OC)c3ccc(=O)oc23)cc(OC)c1OC (configuration not stated),–,8.28 µM (active)
Cc1cc([N+](=O)[O-])ccc1NC1CCCC1,33.7%,–
O=C(O)c1ccc(F)c(S(=O)(=O)Nc2ccccc2)c1,24.9%,–
CC(=O)Nc1ccc(S(=O)(=O)N2CCN(S(=O)(=O)c3cccs3)CC2)cc1,-14.8%,–
COc1ccc(C2/C(=C(/O)c3ccc4c(c3)CC(C)O4)C(=O)C(=O)N2Cc2ccncc2)cc1 (configuration not stated),3.97%,–
Cc1cc(NC(=O)CSCc2nc(-c3cccc(Cl)c3)oc2C)no1,–,11.7 µM (active)
CCC1Sc2ccc(S(=O)(=O)CCC(=O)NCc3cccs3)cc2NC1=O (configuration not stated),6.87%,–
CCc1ccc(C(=O)N2CCN(S(=O)(=O)c3sc(C(=O)O)c(C)c3C(=O)O)CC2)cc1,-17.5%,–
Cc1ccc2c(c1)N(CC(=O)NCCc1ccc(Cl)cc1)C(=O)c1cccnc1O2,–,10.4 µM (active)
Cc1cc(C)c(CN2CCN(C(=O)Cn3ccc(NC(=O)OCc4ccccc4)nc3=O)CC2)c(C)c1,-25.9%,–
Nc1nnc2c(C(F)(F)F)nc3ccccc3n12,37.9%,–
CCc1sc(C(=O)N2CCN(CC(=O)Nc3cccc(F)c3)CC2)cc1C,-79.8%,–
CC(=O)c1c(C)[nH]c(C(=O)OCC(=O)Nc2c(C)n(C)n(-c3ccccc3)c2=O)c1C,17.9%,–
Cn1c(=O)c2ccccc2n(CC(=O)Nc2ccc3c(c2)OCCO3)c1=O,1.42%,–
O=C(CN1CCN(c2ccccn2)CC1)Nc1ccc(Br)cc1,24.4%,–
COc1cc(OC)cc(/C(N)=N/O)c1,110%,–
COc1ccc(NS(=O)(=O)c2cccc(C(=O)NCCc3ccc(S(N)(=O)=O)cc3)c2)cc1,-29.3%,–
CCOC(=O)Cc1csc(SCC(=O)Nc2ccc(C)cc2F)n1,21.7%,–
C/C=N/N(c1ccccc1)c1ccccc1,51.4%,–
COc1ccc(/C=C(\C#N)C(=O)NCCCn2ccnc2)cc1,-13.6%,–
O=c1oc2ccccc2c(CNc2ccccc2)c1[N+](=O)[O-],0.143%,–
COc1ccc(S(=O)(=O)N2CCOCC2)cc1NC(=O)Cc1c(F)cccc1Cl,-12.3%,–
COc1ccc(CNS(=O)(=O)c2cc(-c3cc(C)no3)ccc2C(C)C)cc1,21.3%,–

Compound,"activity change, negative = inhibition",Potency
CC(C)CCNC(=O)c1cccnc1Sc1ccccc1,55.7%,–
CCOC(=O)c1ccc(NC(=O)c2nc[nH]c2C(=O)NCc2ccccc2)cc1,-3.51%,–
O=C(NCc1ccccc1)C(c1ccco1)N(C(=O)c1csnn1)c1ccccc1F (configuration not stated),2%,–
COc1ccc(CNC(=O)c2ccc3oc(C(C)C)nc3c2)cc1,2.72%,–
CSc1ncc(Cl)c(C(=O)Nc2cc(C)ccc2C)n1,-13%,–
CCOC(=O)c1cn(Cc2cccc(C)c2)nn1,-7.81%,–
Cc1cccc(N2CCN(C(=O)C3CCN(S(=O)(=O)c4cnc[nH]4)CC3)CC2)c1C,-24.5%,–
CS(=O)(=O)c1ccc(Cl)c(NC(=O)COC(=O)c2cccc(S(=O)(=O)N3CCCC3)c2)c1,36%,–
Cn1c(SCC(=O)Nc2ccc(Cl)cc2)nc(O)cc1=O,21.4%,–
COc1ccc(/C=C/C(=O)c2ccc(OC)cc2O)cc1,0.573%,–
CCOc1cc(C(=S)N2CCOCC2)ccc1O,–,13.1 µM (active)
O=C(c1cc(-c2ccc(O)cc2)on1)N1CCOCC1,276%,–
CCn1cnc2scc(-c3ccc(C)c(C)c3)c2c1=O,42%,–
CC(C)c1nccn1S(=O)(=O)c1cc([N+](=O)[O-])ccc1Cl,–,11.7 µM (active)
CCCNS(=O)(=O)c1ccc2c(c1)CCCN2C(C)=O,94.1%,–
CCn1c(C)cc(=O)cc1-c1ccc(Cl)cc1,-8.16%,–
Cc1ccsc1/C=C1\SC(N2CCOCC2)=NC1=O,51.5%,–
COc1cccc(NC(=O)CSc2nccn(-c3ccc4c(c3)OCCO4)c2=O)c1,23%,–
O=C(c1ccc(Cl)cc1)N1N=C(c2ccccn2)CC1(O)C(F)(F)F (configuration not stated),–,6.57 µM (active)
O=C(COC(=O)/C=C/c1ccc(OC(F)F)cc1)NC1CCCCC1,7.46%,–
COc1cc(S(=O)(=O)N2CCN=C2c2ccccc2)ccc1Cl,-2.8%,–
CN(C)c1ccc(/C=C/C(=O)c2ccc(O)cc2)cc1[N+](=O)[O-],-16.4%,–
COc1cccc(CNC(=O)c2cccnc2Sc2ccc(Cl)cc2)c1,-1.02%,–
COc1ccc(-c2oc3ncnc(NCCCO)c3c2-c2ccc(OC)cc2)cc1,–,2.08 µM (active)
Cc1cccn2c(=O)c3cc(C#N)c(=O)n(CCCN4CCOCC4)c3nc12,–,2.62 µM (active)
Cc1ccc(NC(=O)c2cnc(SCC(=O)NCC3CCCO3)n(C)c2=O)cc1 (configuration not stated),38%,–

Compound,"activity change, negative = inhibition",Potency
Cc1cc(C)nc(-n2nc(C)cc2NC(=O)c2ccc(F)cc2F)n1,–,9.28 µM (active)
Fc1ccccc1/C=C1\CCCC2=C1Nc1ncnn1C2c1ccccc1F (configuration not stated),–,1.04 µM (active)
COC(=O)c1ccc(S(=O)(=O)N2CCc3ccccc3C2)cc1,4.42%,–
COc1ccc(CN2CCCC(N3CCc4ccccc4C3)C2)c(O)c1 (configuration not stated),–,8.28 µM (active)
C=CCN1C(=O)C2(OCCCO2)c2cccc(Cl)c21,-23.1%,–
Cc1ccc(Cl)c(OCC(=O)N(C)CC(=O)Nc2ccc(N3CCOCC3)cc2)c1,0.319%,–
CC(=O)c1ccc(NC(=O)Nc2ccc([N+](=O)[O-])cc2C)cc1,–,9.28 µM (active)
O=S(=O)(Cc1nnnn1-c1ccc(Br)cc1)c1ccc(F)cc1,13.9%,–
CCn1ccnc1CN(C)C(=O)c1cc(COc2ccc(Cl)cc2OC)on1,–,3.7 µM (active)
CCc1nn(CC(=O)N2CCN(c3cc(C)ccc3C)CC2)c(=O)c2cc3occc3n12,-0.478%,–
CC(C)c1ccc(Cc2nnc(NCCCO)[nH]c2=O)cc1,-6.72%,–
O=C1COc2ccc(NC(=O)N3CCN(c4ccc(F)cc4)CC3)cc2N1,0%,–
CCc1ccc(C(=O)NC(=S)Nc2ccccc2N2CCOCC2)cc1,17%,–
COc1cccc(/C=C2/SC(=S)N(CC(=O)NC3C=CS(=O)(=O)C3)C2=O)c1 (configuration not stated),37.3%,–
Cc1ccc(C(=O)NNC(=O)C(C)Oc2ccc3ccccc3c2)o1 (configuration not stated),0.752%,–
COc1cc(C(=O)Nc2ncccc2C)ccc1OCC(=O)N1CCOCC1,-9.13%,–
Cc1cc([N+](=O)[O-])ccc1NC(=O)c1ccc(NC(=O)C(C)C)cc1,18% [at 5.75 µM],–
Cc1cccc(NS(=O)(=O)c2ccc(C(=O)NCC(C)(C)N3CCOCC3)cc2)c1C,0.321%,–
CCOC(=O)c1cc(C(=O)Nc2ccc(S(=O)(=O)Nc3ccc(OC)cc3)cc2)nn1C,–,11.7 µM (active)
COc1ccc(/C=N/n2nnnc2N)cc1OC,0%,–
COc1ccc(S(=O)(=O)N2CCOCC2)cc1NC(=O)CSc1cc(C)ccc1C,–,7.38 µM (active)
COc1ccccc1OCc1nnc(SCC(N)=O)n1-c1ccccc1,-2.43%,–
COC(=O)c1ccccc1NC(=O)CSc1nnnn1C,-13.6%,–
O=C(CN1CCCCCC1)Nc1c(Cl)cc(Cl)cc1Cl,13.9%,–
Cc1onc(-c2c(F)cccc2Cl)c1C(=O)N(C)CC(=O)Nc1cccc(F)c1,-17.1%,–
Cc1ccc(C(=O)NNc2ncnc3ccccc23)cc1,-13.1%,–

Compound,"activity change, negative = inhibition",Potency
CC(OC(=O)CCCOc1ccccc1)C(=O)Nc1ccc(Cl)cn1 (configuration not stated),0.813%,–
O=C(COC(=O)Cn1[nH]c(=O)c2ccccc2c1=O)Nc1ncc(Cl)cc1Cl,25.8%,–
Cc1cc(-c2ccc(S(=O)(=O)N3CCc4ccccc4C3)s2)on1,40.7%,–
O=C(NCCN1C(=O)S/C(=C\c2cccnc2)C1=O)c1cccc(OC(F)F)c1,-27.2%,–
O=S(=O)(Oc1ccccc1C(=S)N1CCOCC1)c1ccc(Cl)cc1,-6.25%,–
CC1(C)Oc2ccc3ccc(=O)oc3c2/C(=N/O)C1=O,-23.1%,–
O=C(NCCCn1ccnc1)c1cc(Br)c(Br)s1,11.1%,–
COc1cccc(NC(=O)CN2CCN(c3nc(-c4cccc(OC)c4)cs3)CC2)c1,-2.14%,–
CCN1C(=NCCc2cccnc2)N[C@@H](c2ccccc2)[C@H](C(=O)OC)[C@H]1C,–,7.38 µM (active)
CCC(=O)c1cn(CCOc2ccccc2OC)c2ccccc12,–,13.1 µM (active)
CCOc1ccc(S(=O)(=O)Nc2ccc(C(=O)NCCCN3CCCC3=O)cc2)cc1,-11.4%,–
O=C(O)C(c1ccccc1)C1(O)CCCCC1 (configuration not stated),37.9%,–
Cc1ccc(S(=O)(=O)CC(=O)Nc2nnc(C)s2)cc1,-3.54%,–
COc1ccc(CC(=O)NCC(=O)N/N=C/c2cc(Br)ccc2OC)cc1,-8.14%,–
COc1ccc(OCC(=O)Nc2ccc(N3CCC(C)CC3)cc2)cc1,15.5%,–
COc1ccc(/C=C/C(=O)c2ccc(NS(=O)(=O)c3ccc(C)cc3)cc2)cc1O,–,11.7 µM (active)
C=C1CCC(N(O)c2cc(C)on2)C(=C)CCC2C1CC2(C)C (configuration not stated),–,4.65 µM (active)
Nc1ccc(-c2nnc(-c3ccc(-c4ccccc4)cc3)o2)cc1,69.9%,–
O=C(NCc1ccco1)c1cccn2c(=O)c3c4c(sc3nc12)CCCC4,-0.317%,–
O=C(NCc1ccccc1Cl)C1CCC(CNc2c(N3CCCCC3)c(=O)c2=O)CC1 (configuration not stated),–,10.4 µM (active)
O=C(CNS(=O)(=O)c1ccccc1)N1CCN(C(=O)c2ccco2)CC1,33.3%,–
O=C(O)COCC(=O)NCc1csc2ccc(Cl)cc12,5.36%,–
CCC(=O)c1ccc(OCC(=O)Nc2ccc(N3CCCCC3)cc2)cc1,-24.7%,–
CCOC(=O)N1CCN(C(=O)c2ccc(CN(c3ccc(C)c(C)c3)S(C)(=O)=O)cc2)CC1,-3.85%,–
